Screens as filed in PubChem.
An excerpt weighted towards active compounds, which were near 8.1% of everything screened.
KB-V1 MDR tox = kills drug-selected multidrug resistant KB-V1 cells. KB-V1 MDR cells viability, CellTiter-Glo, 72 h. Potency, µM (titrated, usually from 46.1 µM), hits mostly cytotoxic. hit rate 3.4% among 400,000. AID 1347076; note: nearly all actives have a fitted effect of over 60% in size
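Following 72 h at 37 degrees C with compound, KB-V1 cell viability was read by CellTiter-Glo luminescence, medium being phenol-red-free DMEM plus 10% FBS; concentration-response parameters came from normalized, curve-fitted qHTS data.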
SW480 rerep = DNA re-replication induction in SW480 cells | SW480 DNA re-replication, Hoechst DNA content imaging, 48 h | Potency, µM (top dose mostly 46.1 µM), actives largely listed as activators | hit rate 1.8% among 340,000 | AID 624297; note: nearly all actives have a fitted effect of over 55% in size
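Cells (250 per well) received 23 nL compound or DMSO by pin tool and were kept 48 hr at 37 C, 5% CO2. Nuclei were then stained with Hoechst for 40 min and scanned for DNA content.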
ELG1 DNA repair = inhibitors of ELG1-dependent DNA repair in HEK293T cells; AID 504467; Potency, µM (series often up to 46.1 µM), most hits filed as inhibitors; hit rate 2.3% among 330,000; HEK293T ELG1-luciferase reporter, luminescence, 16 h; DNA damage induced by 5-fluorouridine; note: nearly all actives have a fitted effect of over 55% in size
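Quantitative HTS, concentration-response format. 2,000 cells/well co-treated with 5-fluorouridine and compound, 16 hr in 5% CO2 at 37 °C; ONE-Glo luminescence read after 30 min.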
KB-3-1 tox = KB-3-1 parental cell cytotoxicity | AID 1347075 | KB-3-1 viability, CellTiter-Glo ATP luminescence, 72 h | Potency, µM (series often up to 46.1 µM), hits mostly cytotoxic | hit rate 1.4% among 400,000; note: nearly all actives have a fitted effect of over 60% in size
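Cytotoxicity in the drug-sensitive parental line KB-3-1 was scored as loss of CellTiter-Glo luminescence following 72 h incubation with compound. Values come from curve fitting of normalized concentration-response data.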
MCF10A rerep = DNA re-replication induction in MCF 10a cells. MCF 10A DNA re-replication, Hoechst nuclear intensity, 48 h. Potency, µM (highest dose often 46.1 µM), most hits filed as activators. hit rate 2.9% among 350,000; note: nearly all actives have a fitted effect of over 50% in size
ELG1 FLuc counter = luciferase inhibition in cell-free luciferin readout for ELG1 hits; shares compounds with ELG1 DNA repair; cell-free firefly luciferase luminescence counter-screen, ViewLux; Potency, µM (doses to about 46.1 µM), hits mostly inhibitors; hit rate 3% among 350; AID 624247
ELG1 Luc conf = inhibits ELG1-dependent DNA repair in HEK293T cells, confirmed | shares compounds with ELG1 DNA repair | HEK293T ELG1-luciferase levels, luminescence; cells co-treated with 5-fluorouridine | Potency, µM (series often up to 46.1 µM), most hits filed as inhibitors | hit rate 68% among 670; note: nearly all actives have a fitted effect of over 55% in size
Target sequence (Q96QE3 whole entry, looked up): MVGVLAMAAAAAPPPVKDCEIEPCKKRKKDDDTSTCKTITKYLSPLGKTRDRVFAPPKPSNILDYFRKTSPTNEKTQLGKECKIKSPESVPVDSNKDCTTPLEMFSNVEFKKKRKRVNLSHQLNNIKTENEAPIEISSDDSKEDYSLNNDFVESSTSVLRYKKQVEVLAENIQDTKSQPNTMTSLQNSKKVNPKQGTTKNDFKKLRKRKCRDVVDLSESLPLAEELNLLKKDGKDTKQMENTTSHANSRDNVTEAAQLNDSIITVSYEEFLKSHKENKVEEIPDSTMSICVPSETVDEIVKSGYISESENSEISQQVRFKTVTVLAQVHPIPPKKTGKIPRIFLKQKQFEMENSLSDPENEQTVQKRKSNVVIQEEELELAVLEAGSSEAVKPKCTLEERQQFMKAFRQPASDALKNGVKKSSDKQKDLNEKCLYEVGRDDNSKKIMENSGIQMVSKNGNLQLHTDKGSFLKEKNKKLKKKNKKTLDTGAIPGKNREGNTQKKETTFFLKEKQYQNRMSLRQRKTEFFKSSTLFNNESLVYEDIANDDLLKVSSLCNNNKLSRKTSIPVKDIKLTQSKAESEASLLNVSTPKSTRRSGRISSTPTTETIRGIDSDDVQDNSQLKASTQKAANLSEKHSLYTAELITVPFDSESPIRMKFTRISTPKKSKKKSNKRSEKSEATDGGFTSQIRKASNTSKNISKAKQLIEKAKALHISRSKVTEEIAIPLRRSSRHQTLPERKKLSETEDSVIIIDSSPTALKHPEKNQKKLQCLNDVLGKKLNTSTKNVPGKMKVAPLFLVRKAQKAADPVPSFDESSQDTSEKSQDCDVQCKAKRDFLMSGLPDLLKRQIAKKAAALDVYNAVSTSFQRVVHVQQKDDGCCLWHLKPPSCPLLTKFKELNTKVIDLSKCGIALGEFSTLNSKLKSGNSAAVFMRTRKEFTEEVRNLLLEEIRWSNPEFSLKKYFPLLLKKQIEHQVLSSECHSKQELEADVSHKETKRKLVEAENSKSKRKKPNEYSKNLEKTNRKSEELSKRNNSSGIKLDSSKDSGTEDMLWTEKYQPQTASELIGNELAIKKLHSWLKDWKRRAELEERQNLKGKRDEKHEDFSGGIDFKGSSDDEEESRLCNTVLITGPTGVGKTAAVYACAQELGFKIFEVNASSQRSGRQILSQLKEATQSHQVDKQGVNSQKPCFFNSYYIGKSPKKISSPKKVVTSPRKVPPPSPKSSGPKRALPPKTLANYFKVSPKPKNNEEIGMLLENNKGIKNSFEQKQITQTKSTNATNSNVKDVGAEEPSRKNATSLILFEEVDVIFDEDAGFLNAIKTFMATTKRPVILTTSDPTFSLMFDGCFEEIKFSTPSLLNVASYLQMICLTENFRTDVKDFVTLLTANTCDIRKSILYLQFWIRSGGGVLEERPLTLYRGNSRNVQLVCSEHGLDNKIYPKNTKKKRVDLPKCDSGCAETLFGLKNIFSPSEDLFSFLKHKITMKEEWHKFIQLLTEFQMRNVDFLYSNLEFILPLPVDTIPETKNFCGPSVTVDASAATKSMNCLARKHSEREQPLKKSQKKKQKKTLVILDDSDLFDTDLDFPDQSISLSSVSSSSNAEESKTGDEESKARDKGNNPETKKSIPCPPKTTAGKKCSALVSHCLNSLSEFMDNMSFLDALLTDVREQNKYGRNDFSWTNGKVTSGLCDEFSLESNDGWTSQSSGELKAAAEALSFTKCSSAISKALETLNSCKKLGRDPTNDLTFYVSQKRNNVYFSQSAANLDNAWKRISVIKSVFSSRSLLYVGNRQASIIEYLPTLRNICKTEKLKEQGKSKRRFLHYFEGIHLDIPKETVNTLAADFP
ELG1 MMS Luc = confirmation of human ELG1 repair inhibitors, MMS stimulated. shares compounds with ELG1 DNA repair. HEK293T luciferase-tagged ELG1 level, MMS stimulated. Potency, µM (doses to about 46.1 µM), hits mostly inhibitors. hit rate 53% among 670. AID 624249; note: nearly all actives have a fitted effect of over 60% in size
ELG1 5FU viab = confirmation of ELG1 repair inhibitors: viability with 5FU; shares compounds with ELG1 DNA repair; cell viability with 5-FU, ELG1-dependent repair; Potency, µM (series often up to 46.1 µM), most hits filed as cytotoxic; 670 tested, under 10 active; AID 624250;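 note: ELG1-luc HEK293T cells cotreated with 5-fluorouridine at 10 µM final; viability measured 16 h after compound addition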
ELG1 MMS viab = confirmation of ELG1 repair inhibitors: viability with MMS; shares compounds with ELG1 DNA repair; Cell viability with MMS, ELG1-dependent DNA repair; Potency, µM (titrated, usually from 46.1 µM), hits mostly cytotoxic; hit rate 33% among 670; AID 624251;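 note: ELG1-luc HEK293T cells co-treated with 10 µM MMS; viability read 16 h after compound addition; nearly all actives have a fitted effect of over 60% in size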
ELG1 unstim viab = affects unstimulated cell viability, ELG1 hit counter-screen. shares compounds with ELG1 DNA repair. AID 624252. Potency, µM (top dose mostly 45.9 µM), most hits filed as cytotoxic. hit rate 8% among 900. cell viability counter-screen, unstimulated, luminescence;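 note: compound exposure lasted 16 hours before reading; nearly all actives have a fitted effect of over 55% in size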
FLuc enzyme = inhibits purified firefly luciferase, counter-screen for ELG1 hits. Potency, µM (titrated, usually from 57.5 µM), usual class: inhibitors. shares compounds with ELG1 DNA repair. purified firefly luciferase, luminescence counter-screen. hit rate 10% among 350
A number is an active result; – = inactive; ? = inconclusive; · = not tested or not shown. Calls come from the whole dose curve; as a rule, active = well fitted curve in the direction sought with a large enough effect; inconclusive = small, poorly fitted or top-dose-only effect, or another doubt; inactive = no such curve, though single readings can be large; an effect the other way counts as inactive or inconclusive.

SMILES	KB-V1 MDR tox	SW480 rerep	ELG1 DNA repair	KB-3-1 tox	MCF10A rerep	ELG1 Luc conf	ELG1 MMS Luc	ELG1 5FU viab	ELG1 MMS viab	ELG1 unstim viab	others
C/C(=N\NC(=O)c1c(C)nc2ccccn12)c1ccc(O)cc1O	–	?	2.9µM	?	?	?	?	–	?	?
O=C(O)c1ccc2c(c1)SC1=NS(=O)(=O)CCN12	?	–	–	–	–	·	·	·	·	·
O=C1CCC/C1=c1\s/c(=C\c2cccnc2)c(=O)n1-c1ccccc1	–	–	13µM	–	–	8.9µM	?	–	–	–	ELG1 FLuc counter=–;FLuc enzyme=–
CN(C)CCNC(=O)c1coc(=O)c(Br)c1	–	–	?	–	–	·	·	·	·	·
C=C1C(c2ccc(C)cc2)=CCc2cc(C)cc(C)c21	·	·	·	·	·	·	·	·	·	?	ELG1 FLuc counter=–;FLuc enzyme=5.2µM
Cc1nc(NC(=O)c2c(-c3ccccc3Cl)noc2C)sc1C	–	–	2.91µM	–	–	?	0.499µM	?	–	–
COc1ccc(CNc2ncnc3sccc23)cc1	?	–	1.83µM	?	–	?	2.81µM	–	2.81µM	?
CC(C)(C)OC(=O)C[C@@H]1C/C=C\C[C@@H](CC(=O)N(CCO)Cc2ccccc2)C(=O)NC[C@H](c2ccccc2)OC1=O	?	–	1.5µM	–	–	13µM	7.9µM	–	?	?
CC1=CSC2=NC(=O)/C(=C\c3cccn3-c3ccccc3)C(=N)N12	?	–	?	–	–	·	·	·	·	·
Cc1cccc(NC(=O)Nc2ccc(Br)cc2)n1	–	–	?	–	–	·	·	·	·	·
CC(NC(=O)Cc1ccc(S(=O)(=O)N2CCCCC2)cc1)c1ccccc1 (configuration not stated)	–	–	–	–	–	·	·	·	·	·
CCOc1ccccc1/C=C/c1onc(C)c1S(=O)(=O)N1CCC(C(=O)N2CCCCCC2)CC1	–	–	2.9µM	?	18µM	4µM	?	?	–	–
COc1cccc(CNc2ncnc3cc(OC)c(OC)cc23)c1	?	–	?	–	?	·	·	·	·	·
COc1ccc(Br)cc1CN1CCCC(C(=O)N2CCCCC2)C1 (configuration not stated)	–	–	–	–	–	·	·	·	·	·
O=C(CNC(=O)c1cccc(F)c1)N/N=C/c1ccc([N+](=O)[O-])s1	–	18µM	2.9µM	–	?	?	10µM	–	14µM	–
Clc1ccc(Cn2c(-c3cccnc3Cl)nc3ccccc32)cc1	–	–	–	–	–	·	·	·	·	·
O=C(NCc1ccc(F)cc1)c1ccc(CSCc2cccc(Cl)c2)o1	–	·	·	–	·	·	·	·	·	·
CCOC(=O)c1c(NCc2ccccc2)n[nH]c1C	–	–	–	–	–	·	·	·	·	·
COc1cc(C(=O)NCCOc2cc(C)ccc2C(C)C)cc(OC)c1OC	16.4µM	?	4.61µM	?	?	14.1µM	7.05µM	–	5.6µM	?
O=C1CC(NC(=O)C(F)(F)F)c2cc3c(cc21)OCO3 (configuration not stated)	–	–	–	–	–	·	·	·	·	·
Cc1ccc2oc(NC(=O)N3CCOCC3)cc(=O)c2c1	?	–	3.55µM	–	–	–	–	–	–	–
COc1ccc(-c2cc(C(F)(F)F)n3nc(C(=O)Nc4cc(C)on4)cc3n2)cc1OC	?	–	3.7µM	–	?	?	–	?	?	–
CCN1CCN(c2ccc(Nc3ccnc4ccccc34)cc2)CC1	–	14.6µM	4.61µM	?	?	?	17.7µM	–	?	–
COc1ccc(-c2oc(=O)c3cc(OC)c(OC)cc3c2/C=C/c2cccc([N+](=O)[O-])c2)cc1	–	–	1.64µM	–	–	?	–	–	?	–
CCc1nc(NCCCn2ccnc2)c2oc3ccccc3c2n1	?	–	–	–	–	·	·	·	·	·
SMILES	KB-V1 MDR tox	SW480 rerep	ELG1 DNA repair	KB-3-1 tox	MCF10A rerep	ELG1 Luc conf	ELG1 MMS Luc	ELG1 5FU viab	ELG1 MMS viab	ELG1 unstim viab	others
COc1ccccc1CN1C(=O)C(=O)N(Cc2cccc(C)c2)C1=O	–	–	–	–	–	·	·	·	·	·
CC1=C(C(=O)OCc2ccc3c(c2)OCO3)C(c2ccc(F)cc2)NC(=O)N1 (configuration not stated)	8.2µM	–	1.3µM	14.6µM	–	0.889µM	4.45µM	–	?	?	ELG1 FLuc counter=?;FLuc enzyme=–
Cc1noc(C)c1C(=O)OC(C)C(=O)Nc1ccc([N+](=O)[O-])cc1C(F)(F)F (configuration not stated)	–	·	·	–	·	·	·	·	·	·
Cc1cc(NC(=O)c2cnn3c(C(F)(F)F)cc(-c4ccc(Br)cc4)nc23)no1	?	–	15µM	–	–	5µM	–	?	–	–	ELG1 FLuc counter=–;FLuc enzyme=–
Cc1ccc2nc(-c3cccc(SC4CCCCC4)c3)c(NC3CCCCC3)n2c1	–	–	?	–	–	·	·	·	·	·
C/C(=N\NC(=O)c1ccc(NS(=O)(=O)c2cccs2)cc1)c1ccncc1	–	–	–	–	–	·	·	·	·	·
O=C(Nc1ccc(N2CCN(Cc3ccccc3F)CC2)cc1)c1ccc([N+](=O)[O-])o1	15µM	?	2.6µM	?	2.1µM	4µM	4.4µM	–	6.3µM	–
Cc1cc(C)c2cc(C#N)c(NCCCNC(=O)c3ccncc3)nc2c1	–	·	·	–	·	·	·	·	·	·
